From publication PMC7862700, “An all-to-all approach to the identification of sequence-specific readers for epigenetic DNA modifications on cytosine” come the findings set out here.

What all share (assay): DAPPL (digital affinity profiling via proximity ligation, sequencing); 10 mM Tris-HCl pH 7.5, 50 mM NaCl, 1 mM DTT, 4% glycerol, room temperature, 30 min; GST-TFs on glutathione beads, 16-mer random dsDNA library, 0.1% formaldehyde crosslink after washing; high values mean tight binding
What all share (conditions): protein: recombinant; tags: N-terminal GST; dsDNA, one strand shown

In assay [1] the target is T1, FLI1 (Homo sapiens, UniProt Q01543 1-452).
T1 sequence: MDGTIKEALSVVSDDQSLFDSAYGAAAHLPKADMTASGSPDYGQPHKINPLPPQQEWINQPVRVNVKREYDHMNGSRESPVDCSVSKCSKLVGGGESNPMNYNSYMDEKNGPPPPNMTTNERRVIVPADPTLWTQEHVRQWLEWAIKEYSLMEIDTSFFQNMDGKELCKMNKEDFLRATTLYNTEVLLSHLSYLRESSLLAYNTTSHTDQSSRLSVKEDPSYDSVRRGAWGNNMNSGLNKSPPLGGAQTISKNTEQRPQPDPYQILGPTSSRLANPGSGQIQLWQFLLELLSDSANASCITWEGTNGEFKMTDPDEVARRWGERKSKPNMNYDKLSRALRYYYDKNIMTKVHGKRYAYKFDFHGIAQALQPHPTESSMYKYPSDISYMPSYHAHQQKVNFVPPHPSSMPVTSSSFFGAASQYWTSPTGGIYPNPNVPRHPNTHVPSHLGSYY
In short, it runs like this:
(§1)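 Pools of DNA-barcoded human transcription factors, expressed in yeast as GST fusions on glutathione beads and combined with a tag-only sample, were incubated with 200 nmole of a 16-mer random double-stranded DNA library. Incubation took 30 min at room temperature in Tris/NaCl/DTT/glycerol buffer and was followed by washing, 0.1% formaldehyde crosslinking, proximity ligation (BsaI/T4 ligase, 1 h, 37 °C), PCR amplification and sequencing on an Illumina NextSeq500. Binding signal is the ratio of a hexamer's read frequency for a factor to its frequency for the tag-only sample.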

The target in assay [2] is T2, ELK1 (Homo sapiens, UniProt P19419 1-428).
T2 sequence: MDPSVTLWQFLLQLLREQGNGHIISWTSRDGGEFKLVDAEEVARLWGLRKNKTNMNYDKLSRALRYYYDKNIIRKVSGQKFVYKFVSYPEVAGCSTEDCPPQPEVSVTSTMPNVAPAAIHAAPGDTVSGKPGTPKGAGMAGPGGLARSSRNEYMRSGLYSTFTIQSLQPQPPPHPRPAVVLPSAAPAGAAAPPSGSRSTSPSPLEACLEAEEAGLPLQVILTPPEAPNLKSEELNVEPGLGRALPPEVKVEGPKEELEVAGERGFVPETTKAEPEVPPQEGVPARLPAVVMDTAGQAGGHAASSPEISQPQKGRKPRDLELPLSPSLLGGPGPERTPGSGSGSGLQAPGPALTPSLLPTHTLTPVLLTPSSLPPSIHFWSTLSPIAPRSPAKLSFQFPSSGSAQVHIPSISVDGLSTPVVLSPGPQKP
An outline of the steps: as §1

The target of assay [3] is T3, GABPA (Homo sapiens, UniProt Q06546 1-454).
T3 sequence: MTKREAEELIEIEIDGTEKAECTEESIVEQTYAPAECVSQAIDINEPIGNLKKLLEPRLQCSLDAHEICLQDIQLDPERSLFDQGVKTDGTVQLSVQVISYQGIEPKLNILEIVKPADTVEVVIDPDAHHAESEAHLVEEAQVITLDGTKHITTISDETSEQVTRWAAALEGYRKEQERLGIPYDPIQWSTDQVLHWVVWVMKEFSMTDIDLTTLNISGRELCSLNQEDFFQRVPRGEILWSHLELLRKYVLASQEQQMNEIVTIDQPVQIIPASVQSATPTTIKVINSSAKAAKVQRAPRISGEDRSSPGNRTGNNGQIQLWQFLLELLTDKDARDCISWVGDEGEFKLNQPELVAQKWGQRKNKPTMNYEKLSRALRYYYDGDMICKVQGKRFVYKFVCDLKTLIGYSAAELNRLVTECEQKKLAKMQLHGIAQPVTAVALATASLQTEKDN
An outline of the steps: as §1

Assay [4] deals with T4, ERG (Homo sapiens, UniProt P11308 1-479).
T4 sequence: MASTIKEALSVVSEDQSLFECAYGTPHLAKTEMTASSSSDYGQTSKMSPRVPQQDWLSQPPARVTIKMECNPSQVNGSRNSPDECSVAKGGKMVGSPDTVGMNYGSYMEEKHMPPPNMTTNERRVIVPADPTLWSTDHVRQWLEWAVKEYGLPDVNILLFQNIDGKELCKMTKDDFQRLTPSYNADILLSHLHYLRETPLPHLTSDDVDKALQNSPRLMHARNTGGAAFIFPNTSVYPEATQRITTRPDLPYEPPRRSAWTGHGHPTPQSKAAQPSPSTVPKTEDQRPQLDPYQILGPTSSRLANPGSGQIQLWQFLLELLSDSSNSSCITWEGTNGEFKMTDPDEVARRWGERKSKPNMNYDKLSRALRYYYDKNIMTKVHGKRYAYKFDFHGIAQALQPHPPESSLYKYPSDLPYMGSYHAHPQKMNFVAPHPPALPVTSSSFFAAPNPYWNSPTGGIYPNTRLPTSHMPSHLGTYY
In short, it runs like this: as §1

In assay [5] the target is ELF1 (Homo sapiens, UniProt P32519 1-619). An outline of the steps:
as §1

Assay [6] deals with T5, EHF (Homo sapiens, UniProt Q9NZC4 1-300).
T5 sequence: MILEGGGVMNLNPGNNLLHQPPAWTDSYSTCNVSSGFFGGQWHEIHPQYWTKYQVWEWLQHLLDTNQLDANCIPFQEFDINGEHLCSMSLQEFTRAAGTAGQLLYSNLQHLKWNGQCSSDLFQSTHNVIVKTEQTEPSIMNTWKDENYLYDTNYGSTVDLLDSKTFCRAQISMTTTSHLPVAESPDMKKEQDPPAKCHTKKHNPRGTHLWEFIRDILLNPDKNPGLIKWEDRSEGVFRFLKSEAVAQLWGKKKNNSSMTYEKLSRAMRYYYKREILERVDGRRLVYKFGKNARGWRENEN
In short, it runs like this:
as §1

For assay [7], the target named is SPI1 (Homo sapiens, UniProt P17947 1-270). In short, it runs like this:
as §1

Assay [8] deals with SPIB (Homo sapiens, UniProt Q01892 1-262). An outline of the steps: as §1
Sequence of SPIB (Q01892 whole entry): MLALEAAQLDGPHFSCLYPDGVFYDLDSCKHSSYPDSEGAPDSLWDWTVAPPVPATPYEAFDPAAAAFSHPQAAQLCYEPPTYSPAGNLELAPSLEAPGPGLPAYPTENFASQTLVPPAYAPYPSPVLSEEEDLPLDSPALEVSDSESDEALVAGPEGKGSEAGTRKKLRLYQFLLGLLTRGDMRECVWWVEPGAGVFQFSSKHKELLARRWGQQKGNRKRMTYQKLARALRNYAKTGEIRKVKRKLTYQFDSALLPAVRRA
The target of assay [9] is T6, FEV (Homo sapiens, UniProt Q99581 1-238).
T6 sequence: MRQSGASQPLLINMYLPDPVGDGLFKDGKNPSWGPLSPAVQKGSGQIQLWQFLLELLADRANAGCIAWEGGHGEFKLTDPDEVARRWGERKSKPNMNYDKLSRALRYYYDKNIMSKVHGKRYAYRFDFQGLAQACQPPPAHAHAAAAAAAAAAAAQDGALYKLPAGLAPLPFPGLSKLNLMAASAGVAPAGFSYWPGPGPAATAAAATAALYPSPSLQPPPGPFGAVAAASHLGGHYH
An outline of the steps: as §1

Assay [10] has as its target ETV5 (Homo sapiens, UniProt P41161 1-510). In short, it runs like this: as §1
Assay [11] has as its target T7, SPIC (Homo sapiens, UniProt Q8N5J4 1-248).
T7 sequence: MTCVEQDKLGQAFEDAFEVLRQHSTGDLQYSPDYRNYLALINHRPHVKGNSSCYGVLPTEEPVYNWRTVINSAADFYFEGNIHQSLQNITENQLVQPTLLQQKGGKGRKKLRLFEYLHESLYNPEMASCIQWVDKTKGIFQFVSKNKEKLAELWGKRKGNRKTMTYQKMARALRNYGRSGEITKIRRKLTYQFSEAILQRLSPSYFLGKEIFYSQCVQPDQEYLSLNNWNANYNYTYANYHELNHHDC
An outline of the steps: as §1

Assay [12] has as its target ELF4 (Homo sapiens, UniProt Q99607 1-663). An outline of the steps: as §1
The target in assay [13] is ETV1 (Homo sapiens, UniProt P50549 1-477). In short, it runs like this: as §1
Sequence of ETV1 (P50549 whole entry): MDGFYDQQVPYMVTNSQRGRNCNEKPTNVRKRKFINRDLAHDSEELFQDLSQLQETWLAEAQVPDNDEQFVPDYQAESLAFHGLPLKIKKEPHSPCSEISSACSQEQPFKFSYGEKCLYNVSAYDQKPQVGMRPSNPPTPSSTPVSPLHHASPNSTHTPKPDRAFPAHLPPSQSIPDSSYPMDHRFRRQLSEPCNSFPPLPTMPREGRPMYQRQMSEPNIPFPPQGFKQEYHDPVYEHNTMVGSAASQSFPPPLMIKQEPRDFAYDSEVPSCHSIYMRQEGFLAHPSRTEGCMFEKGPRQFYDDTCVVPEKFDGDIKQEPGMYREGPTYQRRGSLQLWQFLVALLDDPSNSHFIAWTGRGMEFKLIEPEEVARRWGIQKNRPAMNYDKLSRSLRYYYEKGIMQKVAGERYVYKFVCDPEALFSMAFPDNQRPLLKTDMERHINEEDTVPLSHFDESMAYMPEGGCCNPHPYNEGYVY
In assay [14] the target is T8, ERF (Homo sapiens, UniProt P50548 1-548).
T8 sequence: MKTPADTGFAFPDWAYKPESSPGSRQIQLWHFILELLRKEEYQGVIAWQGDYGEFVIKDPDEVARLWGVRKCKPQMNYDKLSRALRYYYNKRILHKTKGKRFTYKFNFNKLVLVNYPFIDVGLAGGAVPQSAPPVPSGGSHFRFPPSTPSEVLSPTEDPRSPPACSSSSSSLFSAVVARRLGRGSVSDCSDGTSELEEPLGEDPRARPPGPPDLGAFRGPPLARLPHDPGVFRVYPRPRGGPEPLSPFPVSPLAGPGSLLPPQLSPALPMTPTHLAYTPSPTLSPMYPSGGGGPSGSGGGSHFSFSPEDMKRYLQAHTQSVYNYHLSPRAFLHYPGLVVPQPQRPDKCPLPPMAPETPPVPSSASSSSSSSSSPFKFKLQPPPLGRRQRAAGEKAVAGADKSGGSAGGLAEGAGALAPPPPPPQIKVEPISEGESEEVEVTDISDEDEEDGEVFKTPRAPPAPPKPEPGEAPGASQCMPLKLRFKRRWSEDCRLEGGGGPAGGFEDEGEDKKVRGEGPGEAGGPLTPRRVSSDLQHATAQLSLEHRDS
In short, it runs like this:
as §1

The target of assay [15] is T9, ETV3L (Homo sapiens, UniProt Q6ZN32 1-361).
T9 sequence: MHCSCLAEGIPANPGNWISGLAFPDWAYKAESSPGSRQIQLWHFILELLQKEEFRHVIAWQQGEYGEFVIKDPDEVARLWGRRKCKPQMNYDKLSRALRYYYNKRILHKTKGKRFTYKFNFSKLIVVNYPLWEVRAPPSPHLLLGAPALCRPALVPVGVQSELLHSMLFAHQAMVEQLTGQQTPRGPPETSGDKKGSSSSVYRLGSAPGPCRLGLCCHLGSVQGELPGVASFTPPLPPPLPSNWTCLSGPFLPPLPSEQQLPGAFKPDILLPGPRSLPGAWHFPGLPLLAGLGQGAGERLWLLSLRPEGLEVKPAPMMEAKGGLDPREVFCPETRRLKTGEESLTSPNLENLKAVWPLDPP
In short, it runs like this:
as §1

Assay [16] deals with T10, ETS2 (Homo sapiens, UniProt P15036 1-469).
T10 sequence: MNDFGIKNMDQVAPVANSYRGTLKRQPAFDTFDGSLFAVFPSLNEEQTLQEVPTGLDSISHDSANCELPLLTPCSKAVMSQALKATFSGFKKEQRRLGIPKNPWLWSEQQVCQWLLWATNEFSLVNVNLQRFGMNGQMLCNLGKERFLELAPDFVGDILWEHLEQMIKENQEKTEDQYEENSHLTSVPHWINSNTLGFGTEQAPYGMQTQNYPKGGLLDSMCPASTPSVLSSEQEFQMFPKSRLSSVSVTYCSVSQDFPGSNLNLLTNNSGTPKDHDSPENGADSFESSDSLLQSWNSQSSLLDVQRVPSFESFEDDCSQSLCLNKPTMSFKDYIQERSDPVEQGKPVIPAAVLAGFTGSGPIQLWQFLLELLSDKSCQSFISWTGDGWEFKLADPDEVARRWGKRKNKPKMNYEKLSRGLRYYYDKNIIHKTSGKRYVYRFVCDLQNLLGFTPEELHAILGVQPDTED
In short, it runs like this:
as §1

In assay [17] the target is T11, SPDEF (Homo sapiens, UniProt O95238 1-335).
T11 sequence: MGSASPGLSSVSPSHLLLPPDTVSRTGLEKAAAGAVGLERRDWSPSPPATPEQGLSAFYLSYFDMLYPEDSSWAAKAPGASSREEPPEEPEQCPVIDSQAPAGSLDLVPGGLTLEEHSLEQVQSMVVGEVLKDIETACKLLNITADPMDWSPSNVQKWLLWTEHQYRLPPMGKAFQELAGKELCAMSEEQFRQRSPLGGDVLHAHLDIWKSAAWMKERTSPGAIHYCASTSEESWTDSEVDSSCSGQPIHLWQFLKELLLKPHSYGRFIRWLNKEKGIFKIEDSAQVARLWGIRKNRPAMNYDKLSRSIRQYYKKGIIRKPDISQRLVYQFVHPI
An outline of the steps: as §1

Assay [18] addresses T12, ETV3 (Homo sapiens, UniProt P41162-2 1-143).
T12 sequence: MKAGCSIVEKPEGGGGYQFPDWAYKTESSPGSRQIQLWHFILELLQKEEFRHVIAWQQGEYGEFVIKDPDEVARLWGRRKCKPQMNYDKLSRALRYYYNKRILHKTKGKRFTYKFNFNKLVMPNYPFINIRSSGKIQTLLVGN
An outline of the steps:
as §1

For assay [19], the target named is ETV6 (Homo sapiens, UniProt P41212 1-452). In short, it runs like this:
as §1

Sequence of ELF1 (P32519 whole entry): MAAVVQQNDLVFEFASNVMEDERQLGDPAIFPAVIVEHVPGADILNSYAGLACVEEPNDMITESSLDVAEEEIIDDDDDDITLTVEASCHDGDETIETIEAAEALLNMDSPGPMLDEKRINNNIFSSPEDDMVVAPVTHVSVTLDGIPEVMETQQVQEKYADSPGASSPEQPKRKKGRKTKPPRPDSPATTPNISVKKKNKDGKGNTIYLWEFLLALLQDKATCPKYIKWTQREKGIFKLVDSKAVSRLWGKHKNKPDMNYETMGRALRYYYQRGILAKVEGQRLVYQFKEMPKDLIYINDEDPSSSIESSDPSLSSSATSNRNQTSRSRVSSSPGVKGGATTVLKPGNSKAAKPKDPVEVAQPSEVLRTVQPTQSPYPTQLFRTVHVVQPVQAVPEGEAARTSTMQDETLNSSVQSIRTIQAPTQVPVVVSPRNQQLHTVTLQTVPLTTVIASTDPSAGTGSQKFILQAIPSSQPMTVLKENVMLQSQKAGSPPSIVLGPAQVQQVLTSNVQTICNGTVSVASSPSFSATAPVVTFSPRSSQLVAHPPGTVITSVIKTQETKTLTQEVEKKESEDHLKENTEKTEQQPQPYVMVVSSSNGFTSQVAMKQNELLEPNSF
Sequence of ELF4 (Q99607 whole entry): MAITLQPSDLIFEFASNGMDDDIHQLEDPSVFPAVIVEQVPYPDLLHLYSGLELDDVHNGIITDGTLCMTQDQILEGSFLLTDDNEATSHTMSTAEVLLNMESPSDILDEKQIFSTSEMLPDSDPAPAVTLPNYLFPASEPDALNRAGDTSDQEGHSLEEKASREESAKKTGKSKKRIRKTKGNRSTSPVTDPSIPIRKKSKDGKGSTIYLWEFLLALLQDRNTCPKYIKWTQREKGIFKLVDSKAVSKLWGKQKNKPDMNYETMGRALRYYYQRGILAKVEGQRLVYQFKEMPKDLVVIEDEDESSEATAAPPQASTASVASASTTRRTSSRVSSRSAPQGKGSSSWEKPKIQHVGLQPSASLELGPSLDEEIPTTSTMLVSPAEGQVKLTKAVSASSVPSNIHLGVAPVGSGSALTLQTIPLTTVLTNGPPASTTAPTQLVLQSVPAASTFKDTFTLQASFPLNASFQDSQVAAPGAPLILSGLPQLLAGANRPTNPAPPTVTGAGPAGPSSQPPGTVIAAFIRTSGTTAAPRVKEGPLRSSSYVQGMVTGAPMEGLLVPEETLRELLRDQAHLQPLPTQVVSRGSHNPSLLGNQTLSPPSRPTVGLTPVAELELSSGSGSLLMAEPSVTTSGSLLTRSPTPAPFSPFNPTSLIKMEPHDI
Sequence of ETV5 (P41161 whole entry): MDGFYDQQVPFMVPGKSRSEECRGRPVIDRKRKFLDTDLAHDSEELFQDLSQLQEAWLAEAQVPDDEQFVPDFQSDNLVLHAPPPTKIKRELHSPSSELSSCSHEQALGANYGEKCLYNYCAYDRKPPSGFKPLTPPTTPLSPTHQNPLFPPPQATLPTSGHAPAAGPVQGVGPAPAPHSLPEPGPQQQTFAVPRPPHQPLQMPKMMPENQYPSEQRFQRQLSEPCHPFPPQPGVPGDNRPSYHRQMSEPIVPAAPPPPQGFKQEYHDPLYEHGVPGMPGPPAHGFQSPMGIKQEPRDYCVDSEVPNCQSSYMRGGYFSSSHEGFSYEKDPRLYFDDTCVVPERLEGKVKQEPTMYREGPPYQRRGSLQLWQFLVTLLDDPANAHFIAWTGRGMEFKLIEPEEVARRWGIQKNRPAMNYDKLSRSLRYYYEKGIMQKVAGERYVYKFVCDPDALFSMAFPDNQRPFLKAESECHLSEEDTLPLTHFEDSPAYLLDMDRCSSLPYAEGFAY
Sequence of ETV6 (P41212 whole entry): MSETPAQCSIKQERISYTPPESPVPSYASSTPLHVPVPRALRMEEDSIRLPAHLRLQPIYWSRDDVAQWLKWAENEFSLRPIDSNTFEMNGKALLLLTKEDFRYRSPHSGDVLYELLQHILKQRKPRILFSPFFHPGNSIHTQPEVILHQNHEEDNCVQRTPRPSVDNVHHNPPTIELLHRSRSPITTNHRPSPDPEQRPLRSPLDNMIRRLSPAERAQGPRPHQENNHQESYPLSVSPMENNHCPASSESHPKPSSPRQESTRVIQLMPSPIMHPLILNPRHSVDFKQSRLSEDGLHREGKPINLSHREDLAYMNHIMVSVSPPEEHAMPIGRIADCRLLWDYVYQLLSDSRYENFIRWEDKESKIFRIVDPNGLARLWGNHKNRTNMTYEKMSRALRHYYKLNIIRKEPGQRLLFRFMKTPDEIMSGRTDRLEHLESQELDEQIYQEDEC

Turning to GCCCAC, the binding signal in [1] is 1.09 fold enrichment (6-mer frequency, TF over GST control); in [2], 1.18 fold enrichment (6-mer frequency, TF over GST control); in assay [3] it was 1.06 fold enrichment (6-mer frequency, TF over GST control); in [4], 1.06 fold enrichment (6-mer frequency, TF over GST control); in assay [5] it was 1.1 fold enrichment (6-mer frequency, TF over GST control); in [6], 1.13 fold enrichment (6-mer frequency, TF over GST control). Also, the binding signal in assay [7] was 1.07 fold enrichment (6-mer frequency, TF over GST control); in assay [8], 1.12 fold enrichment (6-mer frequency, TF over GST control); in assay [9] it was 1.12 fold enrichment (6-mer frequency, TF over GST control); in assay [10], 1.16 fold enrichment (6-mer frequency, TF over GST control); in assay [11], 1.13 fold enrichment (6-mer frequency, TF over GST control); in assay [12], 1.18 fold enrichment (6-mer frequency, TF over GST control). Moreover, the binding signal in assay [13] was 1 fold enrichment (6-mer frequency, TF over GST control); in assay [14], 1.09 fold enrichment (6-mer frequency, TF over GST control); in [15], 1.04 fold enrichment (6-mer frequency, TF over GST control); in assay [16] it was 1.04 fold enrichment (6-mer frequency, TF over GST control); in assay [17] it was 1.06 fold enrichment (6-mer frequency, TF over GST control); in assay [18], 1.09 fold enrichment (6-mer frequency, TF over GST control). In assay [19], the binding signal is 1.05 fold enrichment (6-mer frequency, TF over GST control).
